Drawing on PubChem BioAssay (NCI), this text covers growth for 29 molecules.

The panel holds about 83,000 compounds, 20% with a hit somewhere; the sample as a whole holds those more often.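 How to read the values: 0–100, growth inhibition (40 = 60% inhibited); 0, no net growth; -100 to 0, cell death (-40 = 40% of starting cells died; -100 = all dead).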 Unmarked numbers belong to inactive results. The source made the active and inactive calls. The calls were made as follows: active = growth percent below 10; inactive = the rest.

Holding throughout (assay): NCI-60 one-dose screen, 48 h (100 = growth as untreated, 0 = no growth, -100 = all killed)
Holding throughout (conditions): 10 µM unless noted

The test system of assay [1] is T-47D breast.
In assay [2] the test system is BT-549 breast.
The subject of assay [3] is MDA-MB-435 melanoma.
In assay [4] the test system is SW-620 colon.
Assay [5] concerns MCF7 breast.
The test system of assay [6] is HCT-116 colon.
Assay [7] relates to HCC-2998 colon.
Assay [8] deals with KM12 colon.

Take `NS(=O)(=O)N(c1cc(C(F)(F)F)cc(C(F)(F)F)c1)C1CCN(Cc2ccc(C(F)(F)F)cc2)CC1`: the growth in assay [1] was 29.5%; in assay [2], 37.4%; in assay [3], -60.4% (active); in assay [4], 19.9%; in assay [5], 9.31% (active); in assay [6], 2.21% (active). Further, the figures for the growth in assay [7] and in assay [8] were 3.6% (active) and 12.9%, respectively.
For `O=c1[nH]c(N2CCC(Cc3ccccc3)CC2)nc2sc3c(c12)CCCC3`, the growth in assay [1] was 96.6%; in assay [2], 109%; in assay [3] it was 102%; in assay [4], 101%; in assay [5] it was 98.1%; in assay [6] it was 104%. Further, the results for the growth in assay [7] and in assay [8] were 103% and 100%, respectively.
On to `Cc1nn(-c2ccccc2)c2nc(N)c(C3=NCCO3)nc12`, for which the growth in assay [1] is 77.5%; in assay [2], 92.6%; in assay [3] it was 101%; in assay [4], 92.6%; in assay [5], 83.6%; in assay [6] it was 95.8%. The values for the growth in assay [7] and in assay [8] were 101% and 104%, respectively.
On to `O=Cc1ccccc1C(=O)O`, for which the growth was 97.2% in assay [1]; 102% in assay [2]; 96.6% in assay [3]; 102% in assay [4]; 93.7% in assay [5]; 99.6% in assay [6]. Further, the growth in assay [7] is 98.1%; in assay [8], 97.9%.
`CCSc1nc(-c2ccco2)n2nc(-c3ccco3)cc2n1`: the growth was 22.9% in assay [1]; 107% in assay [2]; 111% in assay [3]; 95.5% in assay [4]; 22.6% in assay [5]; 93.4% in assay [6]. The figures for the growth in assay [7] and in assay [8] were 83.7% and 63.8%, respectively.
As for `C[C@H](C(=O)N[C@@H](Cc1ccc(-c2ccccc2)cc1)C(=O)NC1CC(C)(C)N(C)C(C)(C)C1)c1ccc(-c2ccccc2)c(F)c1`, the growth in assay [1] was -52.7% (active); in assay [2], -82.5% (active); in assay [3], -84.9% (active); in assay [4], -76.8% (active); in assay [5], -79.6% (active); in assay [6], -87.6% (active). For the same molecule, the growth is -86.8% (active) in assay [7] and -78.6% (active) in assay [8].
On to `COc1ccccc1NC(=O)c1sc2nc3c(cc2c1N)C(=O)CCC3`, for which the growth was 87.3% in assay [1]; 63.1% in assay [2]; -31.9% (active) in assay [3]; 60.2% in assay [4]; 59% in assay [5]; 75.5% in assay [6]. Besides, the results for the growth in assay [7] and in assay [8] were 75.5% and 53.4%, respectively.
`O=C1/C(=C/c2ccc(F)cc2)Cc2ccccc21`: the growth in assay [1] is 103%; in assay [2], 89.6%; in assay [3], 107%; in assay [4], 104%; in assay [5], 27.3%; in assay [6] it was 87.9%. Besides, the results for the growth in assay [7] and in assay [8] were 89.9% and 106%, respectively.
On to `CC(C)CC1NC(=O)C(CCCN)NC(=O)C(C(C)C)NC(=O)C2CCCN2C(=O)C(Cc2ccccc2)NC(=O)C(CC(C)C)NC(=O)C(CCCN)NC(=O)C(C(C)C)NC(=O)C2CCCN2C(=O)C(Cc2ccccc2)NC1=O` (configuration not stated), for which the growth was -37.2% (active) in assay [1]; -77.7% (active) in assay [2]; -83.6% (active) in assay [3]; -75.6% (active) in assay [4]; -61.5% (active) in assay [5]; -92.2% (active) in assay [6]. Besides, the growth is -36.2% (active) in assay [7] and -75% (active) in assay [8].
In the case of `O=[N+]([O-])c1ccc(N=Nc2c(Cl)cc(O)cc2Cl)cc1`, the growth is 4.24% (active) in assay [1]; -33.6% (active) in assay [2]; -24.4% (active) in assay [3]; -10% (active) in assay [4]; 1.11% (active) in assay [5]; -57.2% (active) in assay [6]. Moreover, the growth in assay [7] was 5.82% (active); in assay [8] it was -39.8% (active).
Turning to `N#Cc1c(NC(=O)c2ccco2)[n+]([O-])c2cc(Cl)c(Cl)cc2[n+]1[O-]`, the growth in assay [1] was 112%; in assay [2] it was 94.4%; in assay [3] it was 126%; in assay [4] it was 119%; in assay [5], 87.8%; in assay [6], 105%. Moreover, the figures for the growth in assay [7] and in assay [8] were 109% and 131%, respectively.
For the molecule `CC[C@H]1CN2CCc3cc(OC)c(OC)cc3C2C[C@@H]1CC1NCCc2cc(OC)c(OC)cc21` (some centres not stated), the growth in assay [1] is -15.1% (active); in assay [2], -11% (active); in assay [3], -71.2% (active); in assay [4], -20.3% (active); in assay [5], -2.18% (active); in assay [6], -22.9% (active). The results for the growth in assay [7] and in assay [8] were -47.8% (active) and -37.2% (active), respectively.
For the molecule `O=C(/C=C/c1cccc(O)c1)c1cccc(-n2cc(-c3ccccc3)[nH]c2=O)c1`, the growth in assay [1] is 21.1%; in assay [2] it was 7.56% (active); in assay [3], 33.8%; in assay [4], -32.1% (active); in assay [5] it was 6.52% (active); in assay [6], -67.7% (active). Besides, the figures for the growth in assay [7] and in assay [8] were -44.2% (active) and -73.3% (active), respectively.
On to `CCCCCCC(CC#N)(CCC)CCCC` (configuration not stated), for which the growth is 112% in assay [1]; 120% in assay [2]; 103% in assay [3]; 107% in assay [4]; 96.1% in assay [5]; 104% in assay [6]. The values for the growth in assay [7] and in assay [8] were 110% and 111%, respectively.
On to `O=C(CNC(=O)c1cccc2ccccc12)Nc1ccccc1Cc1ccccc1`, for which the growth in assay [1] was 37.7% [5 µM]; in assay [2] it was 40.3% [5 µM]; in assay [3] it was -8.01% [5 µM] (active); in assay [4], 25.5% [5 µM]; in assay [5] it was 23.5% [5 µM]; in assay [6] it was 14.6% [5 µM]. The values for the growth in assay [7] and in assay [8] were 87.1% [5 µM] and 36% [5 µM], respectively.
`O=C(N/N=C/c1cccc([N+](=O)[O-])c1)c1ccc(Br)o1`: the growth in assay [1] is 83.4%; in assay [2] it was 103%; in assay [3] it was 106%; in assay [4], 116%; in assay [5], 78.1%; in assay [6], 100%. Further, the growth is 87.2% in assay [7] and 109% in assay [8].
With `COc1ccc2c(c1)[n+](=O)c(C(=O)/C=C/c1cc(OC)c(OC)c(OC)c1)c(C)n2[O-]`, the growth in assay [1] was 60.1%; in assay [2], 28.8%; in assay [3], 69.5%; in assay [4], 72.4%; in assay [5], 45.6%; in assay [6], 50.3%. The figures for the growth in assay [7] and in assay [8] were 98.1% and 88.6%, respectively.
Turning to `CCc1ccc(-c2nc(SCC(=O)NC3CCCCC3)n[nH]2)cc1`, the growth is 81.7% in assay [1]; 84.6% in assay [2]; 59.2% in assay [3]; 80.5% in assay [4]; 88.8% in assay [5]; 74.2% in assay [6]. Further, the growth in assay [7] was 76.3%; in assay [8], 82.2%.
On to `COc1cc(/C(Cl)=C/C=C/C(=O)c2c(C)[n+]([O-])c3ccc(Cl)cc3[n+]2[O-])cc(OC)c1OC`, for which the growth in assay [1] is 22.3%; in assay [2], 36.5%; in assay [3], 6.9% (active); in assay [4], 1.65% (active); in assay [5], 0.61% (active); in assay [6], 2.9% (active). Also, the growth in assay [7] is 83.2%; in assay [8], 33%.
Consider `COC(=O)[C@H](Cc1cn(C)cn1)NC(=O)[C@H](C)NC(=O)Nc1cc(C(F)(F)F)cc(C(F)(F)F)c1`, for which the growth in assay [1] was -58.7% [100 µM] (active); in assay [2] it was -91.6% [100 µM] (active); in assay [3], -86.7% [100 µM] (active); in assay [4], -27.4% [100 µM] (active); in assay [5], -60% [100 µM] (active); in assay [6], -84.2% [100 µM] (active). Moreover, the growth was -88.9% [100 µM] (active) in assay [7] and -70.8% [100 µM] (active) in assay [8].
As to `OCCN1CCN(CCCN2c3ccccc3Sc3ccc(C(F)(F)F)cc32)CC1`, the growth in assay [1] is 54.5%; in assay [2], 53%; in assay [3], -46.1% (active); in assay [4], -31.2% (active); in assay [5] it was 18.3%; in assay [6] it was 2.28% (active). The growth in assay [7] is -83.2% (active); in assay [8] it was 9.9% (active).
With `c1ccc2c(-c3nc4ccccc4[nH]3)cccc2c1`, the growth in assay [1] was 36%; in assay [2] it was 24.3%; in assay [3], -19% (active); in assay [4], 16.8%; in assay [5], 17.2%; in assay [6], 16.7%. Besides, the growth is 57.5% in assay [7] and 21.8% in assay [8].
For the molecule `CCCCCc1c(C)[nH]c(/C=C2\N=C(c3ccc[nH]3)C=C2Oc2ccc(Cl)cc2)c1C`, the growth in assay [1] is -38.1% [100 µM] (active); in assay [2], 0.41% [100 µM] (active); in assay [3], -71.7% [100 µM] (active); in assay [4], -31.7% [100 µM] (active); in assay [5], -68.5% [100 µM] (active); in assay [6], -89.8% [100 µM] (active). The growth is -17% [100 µM] (active) in assay [7] and -75.5% [100 µM] (active) in assay [8].
With `CC(=O)N1N=C(c2ccc(Nc3nc(NCCO)nc(NCCO)n3)cc2)CC1c1ccc(Cl)cc1` (configuration not stated), the growth was 66.2% in assay [1]; 87.9% in assay [2]; 101% in assay [3]; 107% in assay [4]; 90.5% in assay [5]; 83.4% in assay [6]. Also, the growth in assay [7] was 102%; in assay [8], 100%.
As for `C/C(=C\CCc1ccoc1)CC/C=C(\C)CCCN1CCSCC1`, the growth is 60.9% in assay [1]; 77.7% in assay [2]; 91.1% in assay [3]; 86.1% in assay [4]; 43.2% in assay [5]; 53.8% in assay [6]. Further, the growth in assay [7] is 74.6%; in assay [8] it was 81%.
For the molecule `O=C(CNc1ccc2c(c1)C(=O)c1ccccc1C2=O)Nc1ccc2c(c1)C(=O)c1ccccc1C2=O`, the growth was -65.5% (active) in assay [1]; -80.4% (active) in assay [2]; -82.4% (active) in assay [3]; -89.9% (active) in assay [4]; -71.1% (active) in assay [5]; -90.2% (active) in assay [6]. In addition, the growth was -93.3% (active) in assay [7] and -91.4% (active) in assay [8].
As for `O=C(NN1C(=O)c2cc(C(=O)O)c(C(=O)O)cc2C1=O)c1ccncc1`, the growth in assay [1] was 102%; in assay [2] it was 103%; in assay [3], 114%; in assay [4] it was 101%; in assay [5], 98.3%; in assay [6], 106%. Further, the growth in assay [7] was 103%; in assay [8] it was 111%.
As to `CC1=C([Se]CC(OC(=O)[C@@H](CSSC(C)(C)C)NC(=O)C(C)(C)C)C(=O)NCCCCCC(=O)OCc2ccccc2)C(=O)c2ccccc2C1=O` (some centres not stated), the growth in assay [1] is 17.9%; in assay [2] it was -64.2% (active); in assay [3] it was 14.2%; in assay [4], 9.84% (active); in assay [5], 30.3%; in assay [6], -18% (active). For the same molecule, the growth in assay [7] was -63.9% (active); in assay [8], 6.76% (active).
Turning to `c1ccc(-c2nc(Nc3nccnn3)c3ccccc3n2)cc1`, the growth in assay [1] is 83.4%; in assay [2] it was 99.1%; in assay [3], 101%; in assay [4], 97.9%; in assay [5], 75%; in assay [6], 100%. The growth in assay [7] is 106%; in assay [8], 97.8%.
